This note sets out measurements from PubChem BioAssay (NCATS).

Assay [1] deals with Rap guanine nucleotide exchange factor 3 (Homo sapiens) (UniProt O95398). Nature of the assay: Confirmatory qHTS for agonist of cAMP-regulated guanine nucleotide exchange factor 3 (EPAC1) (AID 1645881).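 Further: EPAC1 catalysed release of BODIPY-GDP from Rap1B seen as fluorescence loss; 100% = effect of cAMP agonist control; nearly all actives have a fitted effect of over 75% in size.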 The note with it: EPAC1 Rap1B BODIPY-GDP exchange fluorescence; series mostly up to 154 µM. In general terms: qHTS replaces the single test concentration by a dilution series.
Rap guanine nucleotide exchange factor 3 (Homo sapiens), sequence (O95398 whole entry, looked up): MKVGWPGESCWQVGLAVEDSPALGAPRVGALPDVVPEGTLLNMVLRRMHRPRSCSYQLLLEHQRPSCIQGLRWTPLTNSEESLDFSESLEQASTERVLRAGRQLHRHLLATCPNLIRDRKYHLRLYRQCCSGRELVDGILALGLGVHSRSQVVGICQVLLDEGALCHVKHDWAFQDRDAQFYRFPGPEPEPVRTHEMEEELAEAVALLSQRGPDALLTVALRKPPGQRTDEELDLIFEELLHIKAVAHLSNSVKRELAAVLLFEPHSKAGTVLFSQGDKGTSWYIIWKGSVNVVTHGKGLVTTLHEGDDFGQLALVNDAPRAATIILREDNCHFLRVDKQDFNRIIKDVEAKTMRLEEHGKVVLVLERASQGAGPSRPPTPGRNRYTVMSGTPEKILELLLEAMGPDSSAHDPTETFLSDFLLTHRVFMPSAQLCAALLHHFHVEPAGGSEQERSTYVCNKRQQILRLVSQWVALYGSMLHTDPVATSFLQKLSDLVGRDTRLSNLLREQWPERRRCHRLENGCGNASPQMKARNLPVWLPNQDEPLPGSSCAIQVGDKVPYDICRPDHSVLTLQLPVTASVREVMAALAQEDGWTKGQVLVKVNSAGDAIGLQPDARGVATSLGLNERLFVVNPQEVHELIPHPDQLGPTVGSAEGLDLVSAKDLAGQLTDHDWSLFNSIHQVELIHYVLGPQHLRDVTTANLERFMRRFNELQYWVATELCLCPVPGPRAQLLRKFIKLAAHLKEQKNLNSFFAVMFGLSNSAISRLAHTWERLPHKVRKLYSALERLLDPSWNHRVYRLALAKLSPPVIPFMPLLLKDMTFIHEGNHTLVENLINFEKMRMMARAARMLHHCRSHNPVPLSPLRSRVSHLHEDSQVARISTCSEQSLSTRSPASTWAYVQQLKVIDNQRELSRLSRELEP
In assay [2] the target is Rap guanine nucleotide exchange factor 4 (Homo sapiens) (UniProt Q8WZA2). Briefly: Confirmatory qHTS for agonist of cAMP-regulated guanine nucleotide exchange factor 4 (EPAC2) (AID 1645884).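 Further: nucleotide exchange releases bodipy-GDP from Rap1 and this lowers its fluorescence; on the % scale 0 is the no-effect control and ±100 the full control effect; nearly all actives have a fitted effect of over 65% in size.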 The note with it: EPAC2 GEF activity, Rap1B-BODIPY-GDP fluorescence; series mostly up to 154 µM.
Rap guanine nucleotide exchange factor 4 (Homo sapiens), sequence (Q8WZA2 whole entry, looked up): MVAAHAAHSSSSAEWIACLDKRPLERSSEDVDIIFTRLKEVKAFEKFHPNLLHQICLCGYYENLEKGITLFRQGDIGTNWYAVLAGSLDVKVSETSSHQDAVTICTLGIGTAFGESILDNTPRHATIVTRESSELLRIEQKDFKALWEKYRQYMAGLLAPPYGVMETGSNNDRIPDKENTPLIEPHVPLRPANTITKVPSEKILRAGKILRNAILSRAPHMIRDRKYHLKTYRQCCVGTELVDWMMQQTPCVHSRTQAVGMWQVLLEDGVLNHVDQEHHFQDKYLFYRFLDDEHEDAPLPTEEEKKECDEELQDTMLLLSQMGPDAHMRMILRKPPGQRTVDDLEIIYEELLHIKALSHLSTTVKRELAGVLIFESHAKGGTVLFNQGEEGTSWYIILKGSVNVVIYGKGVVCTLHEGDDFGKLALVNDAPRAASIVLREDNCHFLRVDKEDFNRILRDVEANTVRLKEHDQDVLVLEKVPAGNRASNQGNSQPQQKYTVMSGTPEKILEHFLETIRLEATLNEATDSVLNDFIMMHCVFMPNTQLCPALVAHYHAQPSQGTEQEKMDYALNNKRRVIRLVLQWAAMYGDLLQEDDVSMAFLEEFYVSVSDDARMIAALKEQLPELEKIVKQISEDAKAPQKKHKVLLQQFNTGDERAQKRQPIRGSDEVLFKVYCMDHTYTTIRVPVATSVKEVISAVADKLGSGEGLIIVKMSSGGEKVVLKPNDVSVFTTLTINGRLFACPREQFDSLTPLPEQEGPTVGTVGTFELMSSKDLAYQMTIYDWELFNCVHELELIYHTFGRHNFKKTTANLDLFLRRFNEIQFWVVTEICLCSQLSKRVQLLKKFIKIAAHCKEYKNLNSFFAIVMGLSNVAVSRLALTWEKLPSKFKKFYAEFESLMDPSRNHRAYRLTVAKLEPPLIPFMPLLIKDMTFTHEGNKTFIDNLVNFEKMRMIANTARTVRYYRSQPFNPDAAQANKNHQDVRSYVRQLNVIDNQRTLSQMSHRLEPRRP
Assay [3] has the same target. Nature of the assay: Confirmatory qHTS for antagonist of cAMP-regulated guanine nucleotide exchange factor 4 (EPAC2) (AID 1645885). Further: nearly all actives have a fitted effect of over 25% in size. Further: potency means the concentration at half of the fitted maximal effect. On activity change, negative = inhibition: on the % scale 0 is the no-effect control and ±100 the full control effect. The note with it: EPAC2 Rap1B-BODIPY-GDP exchange fluorescence, biochemical; series mostly up to 12.7 µM.
Assay [4] concerns the target Rap guanine nucleotide exchange factor 3 (Homo sapiens) (UniProt O95398). Briefly: Counterscreen qHTS for antagonist of cAMP-regulated guanine nucleotide exchange factor 3 (EPAC1) (AID 1645888).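 Further: fluorescence loss as bound BODIPY-GDP is released from Rap1B; % of control where 0% means no effect.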 The note with it: Rap1B-BODIPY-GDP nucleotide exchange, fluorescence; series mostly up to 154 µM. Put shortly: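 Rap1B–BODIPY-GDP (250 nM) with 50 uM GDP; compounds pin-transferred to 9.74 nM–152 uM final (activator) or from 7.32 nM upwards (inhibitor). Fluorescence Ex/Em 480/540 nm read at 5 and 30 min, then after adding cAMP or buffer, at room temperature.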
In general terms: A counterscreen serves to expose hits that act by an unwanted route or on another target.

Results filed as inconclusive are left out. Unmarked numbers belong to inactive results. The source made the active and inactive calls. The call rests on the fitted dose curve; in most records, active means well fitted curve in the direction sought with a large enough effect; inconclusive means small, poorly fitted or top-dose-only effect, or another doubt; inactive means no such curve, though single readings can be large; an effect the other way counts as inactive or inconclusive.

For `COc1ccc(NC(=O)CSc2nc(O)cc(=O)n2-c2ccc(OC)cc2)cc1`, the Potency entry in assay [1], in assay [2], in assay [3] and in assay [4] was “inactive” in each case.

`Cc1ccc(NC(=O)c2sc3nc(-c4ccncc4)ccc3c2N)cc1`: the Potency result in assay [1], in assay [2], in assay [3] and in assay [4] was “inactive” in each case.

Turning to `Cc1cccc(Cn2c(COc3ccccc3)nc3ccccc32)c1`, the Potency entry in assay [1], in assay [2], in assay [3] and in assay [4] was “inactive” throughout.

For the compound `CCC(=O)NC(c1ccc(OC)cc1)c1c(O)ccc2ccccc12` (centres undefined), the Potency entry in assay [1], in assay [2], in assay [3] and in assay [4] was “inactive” throughout.

`O=C(CN1C(=O)/C(=C2/SC(=S)N(CCS(=O)(=O)O)C2=O)c2ccccc21)Nc1cccc(C(F)(F)F)c1`: the Potency entry in assay [1] and in assay [3] was “inactive” each time. For the same compound, in assay [2], the activation is 2.25% [at 17.1 µM, percent relative to cAMP agonist control]. The activity change, negative = inhibition in assay [4] was -24.5% [at 30.8 µM].

Regarding `CCOc1cc(/C=C2/NC(=O)NC2=O)cc(Br)c1OCc1ccc(C(=O)O)cc1`, the Potency result in assay [1] and in assay [3] was “inactive” in each case. Further, in assay [2], the activation was 4.12% [at 17.1 µM, percent relative to cAMP agonist control]. Further, in assay [4], the activity change, negative = inhibition was -1.26% [at 30.8 µM].

On to `Cc1cc(C)c(S(=O)(=O)/N=C2\C=C(Nc3ccc(C(=O)O)cc3)C(=O)c3ccccc32)c(C)c1`, for which the Potency entry in assay [1], in assay [2], in assay [3] and in assay [4] was “inactive” each time.

Regarding `CCOC(=O)C1=CCN(S(=O)(=O)c2ccccc2Cl)C1c1ccc(Cl)c(Cl)c1` (centres undefined), the Potency entry in assay [1] and in assay [3] was “inactive” in each case. Also, in assay [2], the activation was 4.1% [at 17.1 µM, percent relative to cAMP agonist control]. In assay [4], the activity change, negative = inhibition is -3.01% [at 30.8 µM].

On to `Cc1cc(C)nc(NS(=O)(=O)c2ccc(NC(=O)CN3C(=O)S/C(=C\c4ccccc4)C3=O)cc2)n1`, for which the Potency result in assay [1], in assay [2], in assay [3] and in assay [4] was “inactive” throughout.

On to `COc1ccc(N2Cc3cccc(C(=O)Nc4ccc(C(C)C)cc4)c3C2=O)cc1`, for which the Potency entry in assay [1], in assay [2], in assay [3] and in assay [4] was “inactive” each time.

Take `COCCCNC(=O)C[C@@H]1C[C@@]2(C(=O)OC)CCCCC=C2N(Cc2cccc3ccccc23)C1=O`: the Potency result in assay [1] and in assay [3] was “inactive” each time. For the same compound, the activation in assay [2] is 3.32% [at 17.1 µM, percent relative to cAMP agonist control]. For the same compound, the activity change, negative = inhibition in assay [4] is -43.8% [at 30.8 µM].

In the case of `CCn1c(SCC(=O)N/N=C/C=C\c2ccco2)nc2ccccc21`, the Potency result in assay [1], in assay [2], in assay [3] and in assay [4] was “inactive” in each case.

Consider `O=C(Nc1ccccc1)C1=C(O)CC(c2ccc(Cl)cc2)N2CCN=C12` (centres undefined), for which the Potency result in assay [1], in assay [2], in assay [3] and in assay [4] was “inactive” throughout.

Consider `Cc1ccc(Nc2c(-c3ccccn3)nc3cccc(C)n23)cc1`, for which the Potency result in assay [1], in assay [2], in assay [3] and in assay [4] was “inactive” each time.

Turning to `CCn1c(=O)c2sccc2n2c(CCCC(=O)N3CCN(c4cc(Cl)ccc4C)CC3)nnc12`, the Potency entry in assay [1], in assay [2], in assay [3] and in assay [4] was “inactive” throughout.

As for `CCN(CC)CC#CC(OC)(c1ccccc1)c1ccccc1`, the Potency result in assay [1], in assay [2], in assay [3] and in assay [4] was “inactive” in each case.

Regarding `CCCc1ccc2oc(C(=O)NCCc3nc(C(=O)OCC)cs3)c(C)c2c1`, the Potency entry in assay [1] and in assay [3] was “inactive” each time. In addition, in assay [2], the activation was -3.74% [at 17.1 µM, percent relative to cAMP agonist control]. Moreover, the activity change, negative = inhibition in assay [4] was -14.7% [at 30.8 µM].

In the case of `Fc1ccc(/C=C2\CCCC3=C2Nc2ncnn2C3c2ccc(F)cc2)cc1` (centres undefined), the Potency entry in assay [1] and in assay [3] was “inactive” each time. Further, the activation in assay [2] is 4.94% [at 17.1 µM, percent relative to cAMP agonist control]. Besides, the activity change, negative = inhibition in assay [4] is -4.64% [at 30.8 µM].

Take `CCOC(=O)c1ccccc1NC(=O)c1c(C)oc2ncnc(N3CCOCC3)c12`: the Potency result in assay [1], in assay [2], in assay [3] and in assay [4] was “inactive” each time.

Take `CC(C)Cc1ccc(CN2C(C(C)C)C(=O)N(Cc3cn(CCC4OCCO4)nn3)CCS2(=O)=O)cc1` (centres undefined): the Potency entry in assay [1] and in assay [3] was “inactive” each time. For the same compound, the activation in assay [2] is 4.64% [at 17.1 µM, percent relative to cAMP agonist control]. Also, the activity change, negative = inhibition in assay [4] is -13.5% [at 30.8 µM].

For the compound `COc1cc2c(cc1OC)C(c1ccc(Cl)cc1)N(c1ccc(C)c(F)c1)C(=O)C2` (centres undefined), the Potency entry in assay [1], in assay [2] and in assay [4] was “inactive” in each case. The outcome in assay [3] is “inactive [at 12.7 µM]”.

For `CC(c1nc2ccccc2n1Cc1ccccc1)n1c(-c2cnccn2)nc2ccccc21` (centres undefined), the Potency result in assay [1], in assay [2], in assay [3] and in assay [4] was “inactive” each time.

`CCOc1cccc(CNc2ccc(O)cc2)c1OCc1ccc(Cl)cc1`: the Potency result in assay [1], in assay [2], in assay [3] and in assay [4] was “inactive” in each case.

Take `Nc1ccc2c(c1)C(=O)C(=O)c1ccccc1-2`: the Potency result in assay [1], in assay [2], in assay [3] and in assay [4] was “inactive” throughout.

Turning to `Cc1ccc(O)c(-c2n[nH]c3c2C(c2ccc(F)cc2)N(Cc2ccco2)C3=O)c1` (centres undefined), the Potency entry in assay [1], in assay [2], in assay [3] and in assay [4] was “inactive” in each case.

As to `CC(C)c1ccc(/C=C/C(=O)Nc2ccc(CN3CCOCC3)cc2)cc1`, the Potency result in assay [1], in assay [2] and in assay [4] was “inactive” in each case. The Potency in assay [3] was 95.3 µM (active).
